This note sets out measurements from PMC7862700, “An all-to-all approach to the identification of sequence-specific readers for epigenetic DNA modifications on cytosine”.

Common to all, as to assay: DAPPL (digital affinity profiling via proximity ligation, sequencing); 10 mM Tris-HCl pH 7.5, 50 mM NaCl, 1 mM DTT, 4% glycerol, room temperature, 30 min; GST-TFs on glutathione beads, 16-mer random dsDNA library, 0.1% formaldehyde crosslink after washing; high values mean tight binding
One assay concerns the target T1, FLI1 (Homo sapiens, UniProt Q01543 1-452).
T1 sequence: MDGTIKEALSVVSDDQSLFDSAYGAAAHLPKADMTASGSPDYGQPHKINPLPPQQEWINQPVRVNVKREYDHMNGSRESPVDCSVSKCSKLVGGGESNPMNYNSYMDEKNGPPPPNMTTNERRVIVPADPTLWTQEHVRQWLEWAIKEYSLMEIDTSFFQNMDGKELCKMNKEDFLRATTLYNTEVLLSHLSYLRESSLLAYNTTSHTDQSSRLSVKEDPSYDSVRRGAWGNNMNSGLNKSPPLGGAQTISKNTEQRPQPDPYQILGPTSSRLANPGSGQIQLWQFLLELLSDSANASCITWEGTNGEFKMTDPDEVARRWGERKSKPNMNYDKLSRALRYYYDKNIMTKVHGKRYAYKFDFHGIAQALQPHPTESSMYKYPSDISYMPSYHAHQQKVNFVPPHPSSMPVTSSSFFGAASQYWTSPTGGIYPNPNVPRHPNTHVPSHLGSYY
As to conditions: protein: recombinant; tags: N-terminal GST; dsDNA, one strand shown. Summed up:
(§1)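 Pools were built from human transcription factors expressed in yeast as GST fusions, captured on glutathione beads and DNA-barcoded, along with a tag-only sample. Incubation with 200 nmole of a 16-mer random double-stranded DNA library lasted 30 min at room temperature in Tris/NaCl/DTT/glycerol buffer, and was followed by washing, 0.1% formaldehyde crosslinking, proximity ligation, PCR amplification and Illumina NextSeq500 sequencing. Binding signal is the quotient of each hexamer's read frequency for a factor and its frequency for the tag-only sample.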

The next assay deals with T2, ELK1 (Homo sapiens, UniProt P19419 1-428).
T2 sequence: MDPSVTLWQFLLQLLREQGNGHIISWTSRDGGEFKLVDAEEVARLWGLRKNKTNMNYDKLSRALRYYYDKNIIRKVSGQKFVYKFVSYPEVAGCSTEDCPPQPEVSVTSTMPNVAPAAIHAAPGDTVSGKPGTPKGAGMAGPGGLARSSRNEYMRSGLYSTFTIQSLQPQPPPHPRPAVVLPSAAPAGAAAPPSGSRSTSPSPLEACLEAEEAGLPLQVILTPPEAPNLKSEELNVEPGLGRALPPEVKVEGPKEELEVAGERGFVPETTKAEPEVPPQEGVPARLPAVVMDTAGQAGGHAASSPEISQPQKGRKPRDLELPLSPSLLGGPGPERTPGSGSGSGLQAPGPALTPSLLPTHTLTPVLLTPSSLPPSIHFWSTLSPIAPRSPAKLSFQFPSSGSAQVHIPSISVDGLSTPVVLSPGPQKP
As to conditions: protein: recombinant; tags: N-terminal GST; dsDNA, one strand shown. Summed up:
as §1

The target in another assay is T3, GABPA (Homo sapiens, UniProt Q06546 1-454).
T3 sequence: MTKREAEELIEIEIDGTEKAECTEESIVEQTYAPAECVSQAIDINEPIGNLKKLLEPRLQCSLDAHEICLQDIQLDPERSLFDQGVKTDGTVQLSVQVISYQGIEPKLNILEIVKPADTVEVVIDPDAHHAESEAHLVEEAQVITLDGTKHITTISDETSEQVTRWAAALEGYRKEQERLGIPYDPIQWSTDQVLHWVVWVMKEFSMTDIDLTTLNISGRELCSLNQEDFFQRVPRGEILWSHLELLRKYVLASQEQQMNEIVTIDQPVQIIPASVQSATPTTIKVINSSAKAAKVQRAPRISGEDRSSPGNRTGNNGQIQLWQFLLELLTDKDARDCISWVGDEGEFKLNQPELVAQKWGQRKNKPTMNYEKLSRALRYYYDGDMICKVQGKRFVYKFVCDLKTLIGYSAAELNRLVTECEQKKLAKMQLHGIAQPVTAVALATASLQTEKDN
To be noted: protein: recombinant; tags: N-terminal GST; dsDNA, one strand shown. Summed up:
as §1

The target of the next assay is T4, ERG (Homo sapiens, UniProt P11308 1-479).
T4 sequence: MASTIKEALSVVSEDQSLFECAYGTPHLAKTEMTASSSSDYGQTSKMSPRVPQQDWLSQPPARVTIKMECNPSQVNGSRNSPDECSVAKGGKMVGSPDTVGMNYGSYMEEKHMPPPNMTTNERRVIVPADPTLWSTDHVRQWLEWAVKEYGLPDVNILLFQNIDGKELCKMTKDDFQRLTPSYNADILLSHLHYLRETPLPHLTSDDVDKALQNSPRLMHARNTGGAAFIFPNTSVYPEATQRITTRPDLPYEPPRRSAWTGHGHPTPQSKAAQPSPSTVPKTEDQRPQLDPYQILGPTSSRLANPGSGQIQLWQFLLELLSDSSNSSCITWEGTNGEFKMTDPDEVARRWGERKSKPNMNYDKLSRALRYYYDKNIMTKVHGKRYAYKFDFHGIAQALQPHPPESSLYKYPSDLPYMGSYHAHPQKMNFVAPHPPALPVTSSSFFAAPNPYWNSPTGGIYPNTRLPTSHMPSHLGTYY
To be noted: protein: recombinant; tags: N-terminal GST; dsDNA, one strand shown. Summed up: as §1

The target of a further assay is ELF1 (Homo sapiens, UniProt P32519 1-619). As to conditions: protein: recombinant; tags: N-terminal GST; dsDNA, one strand shown. Summed up: as §1
The next assay deals with T5, EHF (Homo sapiens, UniProt Q9NZC4 1-300).
T5 sequence: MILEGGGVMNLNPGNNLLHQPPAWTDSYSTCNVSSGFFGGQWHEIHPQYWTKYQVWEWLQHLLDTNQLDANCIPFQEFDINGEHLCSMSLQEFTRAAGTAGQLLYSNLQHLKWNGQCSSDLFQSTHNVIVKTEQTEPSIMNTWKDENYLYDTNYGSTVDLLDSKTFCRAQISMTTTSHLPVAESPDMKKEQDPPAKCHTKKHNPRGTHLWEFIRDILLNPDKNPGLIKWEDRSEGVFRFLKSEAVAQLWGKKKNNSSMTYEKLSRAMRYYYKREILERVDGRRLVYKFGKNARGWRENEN
To be noted: protein: recombinant; tags: N-terminal GST; dsDNA, one strand shown. Summed up:
as §1

A further assay concerns the target SPI1 (Homo sapiens, UniProt P17947 1-270). To be noted: protein: recombinant; tags: N-terminal GST; dsDNA, one strand shown. The method, boiled down:
as §1

The next assay deals with SPIB (Homo sapiens, UniProt Q01892 1-262). To be noted: protein: recombinant; tags: N-terminal GST; dsDNA, one strand shown. The method, boiled down:
as §1

The target of a further assay is T6, ELK3 (Homo sapiens, UniProt P41970 1-407).
T6 sequence: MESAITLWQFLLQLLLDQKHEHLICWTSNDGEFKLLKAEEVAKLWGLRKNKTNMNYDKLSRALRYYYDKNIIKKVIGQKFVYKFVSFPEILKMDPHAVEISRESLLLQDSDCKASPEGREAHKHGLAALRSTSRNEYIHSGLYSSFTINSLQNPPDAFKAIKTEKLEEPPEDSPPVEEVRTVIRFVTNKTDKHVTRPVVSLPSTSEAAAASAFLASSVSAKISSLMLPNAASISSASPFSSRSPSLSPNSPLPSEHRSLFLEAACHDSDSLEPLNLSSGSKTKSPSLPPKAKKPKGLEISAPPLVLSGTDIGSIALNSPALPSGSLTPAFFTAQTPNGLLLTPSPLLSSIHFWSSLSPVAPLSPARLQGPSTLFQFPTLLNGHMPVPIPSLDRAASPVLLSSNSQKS
To be noted: protein: recombinant; tags: N-terminal GST; dsDNA, one strand shown. The method, boiled down: as §1

Another assay deals with T7, FEV (Homo sapiens, UniProt Q99581 1-238).
T7 sequence: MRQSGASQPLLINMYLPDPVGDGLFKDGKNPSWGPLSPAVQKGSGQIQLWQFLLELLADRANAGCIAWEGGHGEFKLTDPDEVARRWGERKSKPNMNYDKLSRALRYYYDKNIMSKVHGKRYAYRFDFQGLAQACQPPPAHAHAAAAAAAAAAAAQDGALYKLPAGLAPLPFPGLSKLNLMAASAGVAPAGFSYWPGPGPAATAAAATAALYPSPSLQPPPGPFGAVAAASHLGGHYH
As to conditions: protein: recombinant; tags: N-terminal GST; dsDNA, one strand shown. The method, boiled down: as §1

The target in another assay is ETV5 (Homo sapiens, UniProt P41161 1-510). To be noted: protein: recombinant; tags: N-terminal GST; dsDNA, one strand shown. Summed up: as §1
The target of a further assay is HSF1 (Homo sapiens, UniProt Q00613 1-529). To be noted: protein: recombinant; tags: N-terminal GST; chain copies: 3; dsDNA, one strand shown. Summed up: as §1
The next assay has as its target T8, SPIC (Homo sapiens, UniProt Q8N5J4 1-248).
T8 sequence: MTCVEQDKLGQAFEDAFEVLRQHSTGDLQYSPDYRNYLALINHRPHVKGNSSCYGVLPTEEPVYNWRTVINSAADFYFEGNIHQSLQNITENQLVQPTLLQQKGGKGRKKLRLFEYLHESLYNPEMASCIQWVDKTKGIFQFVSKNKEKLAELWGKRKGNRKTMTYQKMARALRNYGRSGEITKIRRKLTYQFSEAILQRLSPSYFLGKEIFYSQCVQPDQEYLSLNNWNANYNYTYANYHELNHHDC
To be noted: protein: recombinant; tags: N-terminal GST; dsDNA, one strand shown. The method, boiled down: as §1

A further assay concerns the target ELF4 (Homo sapiens, UniProt Q99607 1-663). To be noted: protein: recombinant; tags: N-terminal GST; dsDNA, one strand shown. Summed up:
as §1

The target of another assay is T9, ELK4 (Homo sapiens, UniProt P28324-2 1-405).
T9 sequence: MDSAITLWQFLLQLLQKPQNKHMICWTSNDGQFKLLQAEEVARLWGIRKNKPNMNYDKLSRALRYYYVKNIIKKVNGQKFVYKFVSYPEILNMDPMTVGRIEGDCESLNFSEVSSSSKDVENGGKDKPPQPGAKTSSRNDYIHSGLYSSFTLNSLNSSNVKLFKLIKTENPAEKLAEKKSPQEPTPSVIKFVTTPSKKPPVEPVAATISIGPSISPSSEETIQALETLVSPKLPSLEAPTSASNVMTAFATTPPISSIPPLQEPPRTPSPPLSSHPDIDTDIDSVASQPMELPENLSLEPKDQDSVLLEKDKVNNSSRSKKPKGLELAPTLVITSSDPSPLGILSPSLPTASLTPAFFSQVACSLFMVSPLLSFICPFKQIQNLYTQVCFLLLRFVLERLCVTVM
As to conditions: protein: recombinant; tags: N-terminal GST; dsDNA, one strand shown. The method, boiled down: as §1

The target of the next assay is T10, ETV2 (Homo sapiens, UniProt O00321 1-342).
T10 sequence: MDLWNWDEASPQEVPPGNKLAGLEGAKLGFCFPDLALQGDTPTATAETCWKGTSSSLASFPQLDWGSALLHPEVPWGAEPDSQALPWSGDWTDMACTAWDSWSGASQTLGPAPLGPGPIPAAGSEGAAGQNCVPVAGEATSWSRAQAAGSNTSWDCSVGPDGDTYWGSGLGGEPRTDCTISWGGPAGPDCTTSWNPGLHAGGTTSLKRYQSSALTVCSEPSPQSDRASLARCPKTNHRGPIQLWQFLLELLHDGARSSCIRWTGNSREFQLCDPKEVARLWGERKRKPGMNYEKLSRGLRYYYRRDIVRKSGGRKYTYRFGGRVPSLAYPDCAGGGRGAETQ
To be noted: protein: recombinant; tags: N-terminal GST; dsDNA, one strand shown. Summed up:
as §1

The target in the next assay is T11, ELF3 (Homo sapiens, UniProt P78545 1-371).
T11 sequence: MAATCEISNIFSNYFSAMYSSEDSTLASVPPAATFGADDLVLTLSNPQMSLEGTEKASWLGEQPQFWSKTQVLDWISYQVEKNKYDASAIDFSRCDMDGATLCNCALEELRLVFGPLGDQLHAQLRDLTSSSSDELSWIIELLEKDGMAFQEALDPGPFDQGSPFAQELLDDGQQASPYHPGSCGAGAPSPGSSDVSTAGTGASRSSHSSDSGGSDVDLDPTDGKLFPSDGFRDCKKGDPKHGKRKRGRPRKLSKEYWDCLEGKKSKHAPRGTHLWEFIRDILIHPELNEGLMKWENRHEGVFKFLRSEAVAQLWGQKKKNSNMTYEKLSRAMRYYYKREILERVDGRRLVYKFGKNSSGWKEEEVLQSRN
To be noted: protein: recombinant; tags: N-terminal GST; dsDNA, one strand shown. Summed up: as §1

Another assay addresses ETV1 (Homo sapiens, UniProt P50549 1-477). As to conditions: protein: recombinant; tags: N-terminal GST; dsDNA, one strand shown. The method, boiled down:
as §1

Chain of HSF1 (Q00613 whole entry): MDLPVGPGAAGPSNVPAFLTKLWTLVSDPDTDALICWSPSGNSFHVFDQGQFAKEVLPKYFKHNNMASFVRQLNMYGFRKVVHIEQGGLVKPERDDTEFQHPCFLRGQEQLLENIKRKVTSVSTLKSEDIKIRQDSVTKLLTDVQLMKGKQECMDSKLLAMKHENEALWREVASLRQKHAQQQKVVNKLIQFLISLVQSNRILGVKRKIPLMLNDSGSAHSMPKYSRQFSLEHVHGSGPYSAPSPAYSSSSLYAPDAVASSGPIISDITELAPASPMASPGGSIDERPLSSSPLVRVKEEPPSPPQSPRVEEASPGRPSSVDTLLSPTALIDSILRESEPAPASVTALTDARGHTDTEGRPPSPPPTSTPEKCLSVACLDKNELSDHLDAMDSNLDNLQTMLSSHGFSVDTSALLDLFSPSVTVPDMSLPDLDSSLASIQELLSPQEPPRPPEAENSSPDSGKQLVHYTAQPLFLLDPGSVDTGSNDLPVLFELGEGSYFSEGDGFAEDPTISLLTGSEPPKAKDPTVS
Chain of ETV1 (P50549 whole entry): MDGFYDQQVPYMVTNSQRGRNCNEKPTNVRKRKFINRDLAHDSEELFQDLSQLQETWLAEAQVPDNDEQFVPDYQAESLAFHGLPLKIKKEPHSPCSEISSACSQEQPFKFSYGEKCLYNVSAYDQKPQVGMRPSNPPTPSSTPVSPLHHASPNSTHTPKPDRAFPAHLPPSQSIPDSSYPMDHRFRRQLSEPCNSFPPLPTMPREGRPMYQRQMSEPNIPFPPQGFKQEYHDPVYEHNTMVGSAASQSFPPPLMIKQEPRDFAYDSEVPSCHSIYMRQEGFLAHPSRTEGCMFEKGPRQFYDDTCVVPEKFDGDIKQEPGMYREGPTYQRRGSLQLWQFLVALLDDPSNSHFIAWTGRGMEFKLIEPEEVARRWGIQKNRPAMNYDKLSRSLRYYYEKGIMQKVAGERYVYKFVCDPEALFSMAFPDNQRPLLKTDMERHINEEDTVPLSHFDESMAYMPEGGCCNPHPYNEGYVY
Chain of SPIB (Q01892 whole entry): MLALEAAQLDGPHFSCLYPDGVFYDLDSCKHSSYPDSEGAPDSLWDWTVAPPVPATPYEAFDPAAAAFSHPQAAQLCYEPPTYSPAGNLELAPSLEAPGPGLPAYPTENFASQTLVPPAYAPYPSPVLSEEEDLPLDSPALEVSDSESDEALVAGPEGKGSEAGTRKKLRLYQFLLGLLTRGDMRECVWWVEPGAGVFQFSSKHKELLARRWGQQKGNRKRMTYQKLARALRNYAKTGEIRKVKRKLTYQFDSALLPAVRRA
Chain of ELF4 (Q99607 whole entry): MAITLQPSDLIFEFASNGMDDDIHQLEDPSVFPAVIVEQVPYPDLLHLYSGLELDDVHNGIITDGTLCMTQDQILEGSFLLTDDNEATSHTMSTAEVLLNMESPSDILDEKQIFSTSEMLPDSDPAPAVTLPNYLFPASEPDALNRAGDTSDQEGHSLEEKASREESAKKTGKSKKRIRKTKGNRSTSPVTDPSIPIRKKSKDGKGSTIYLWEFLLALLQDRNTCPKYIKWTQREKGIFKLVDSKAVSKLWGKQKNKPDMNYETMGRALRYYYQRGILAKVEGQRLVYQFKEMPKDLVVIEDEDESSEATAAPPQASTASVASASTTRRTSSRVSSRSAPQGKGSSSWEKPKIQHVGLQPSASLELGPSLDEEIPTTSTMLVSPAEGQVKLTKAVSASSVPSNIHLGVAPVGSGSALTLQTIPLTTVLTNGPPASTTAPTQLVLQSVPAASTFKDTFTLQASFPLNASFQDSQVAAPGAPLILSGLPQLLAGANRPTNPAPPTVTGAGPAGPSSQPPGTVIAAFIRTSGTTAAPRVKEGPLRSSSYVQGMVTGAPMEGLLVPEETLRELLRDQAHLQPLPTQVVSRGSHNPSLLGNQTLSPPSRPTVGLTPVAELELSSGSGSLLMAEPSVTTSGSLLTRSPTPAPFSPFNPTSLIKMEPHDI
Chain of ETV5 (P41161 whole entry): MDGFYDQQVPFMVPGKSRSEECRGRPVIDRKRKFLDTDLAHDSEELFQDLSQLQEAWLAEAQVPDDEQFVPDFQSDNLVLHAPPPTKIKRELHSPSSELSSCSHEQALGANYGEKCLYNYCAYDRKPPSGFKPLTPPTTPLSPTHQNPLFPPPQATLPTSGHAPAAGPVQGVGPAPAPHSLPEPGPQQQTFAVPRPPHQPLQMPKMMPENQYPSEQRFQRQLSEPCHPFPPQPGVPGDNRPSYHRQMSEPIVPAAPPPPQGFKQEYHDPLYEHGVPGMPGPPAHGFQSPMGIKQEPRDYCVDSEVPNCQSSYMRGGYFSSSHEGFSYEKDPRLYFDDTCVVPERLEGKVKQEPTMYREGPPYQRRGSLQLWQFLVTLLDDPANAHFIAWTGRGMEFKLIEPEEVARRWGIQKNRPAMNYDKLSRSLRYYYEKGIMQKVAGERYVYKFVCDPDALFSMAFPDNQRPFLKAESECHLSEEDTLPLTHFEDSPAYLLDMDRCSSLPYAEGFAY
Chain of ELF1 (P32519 whole entry): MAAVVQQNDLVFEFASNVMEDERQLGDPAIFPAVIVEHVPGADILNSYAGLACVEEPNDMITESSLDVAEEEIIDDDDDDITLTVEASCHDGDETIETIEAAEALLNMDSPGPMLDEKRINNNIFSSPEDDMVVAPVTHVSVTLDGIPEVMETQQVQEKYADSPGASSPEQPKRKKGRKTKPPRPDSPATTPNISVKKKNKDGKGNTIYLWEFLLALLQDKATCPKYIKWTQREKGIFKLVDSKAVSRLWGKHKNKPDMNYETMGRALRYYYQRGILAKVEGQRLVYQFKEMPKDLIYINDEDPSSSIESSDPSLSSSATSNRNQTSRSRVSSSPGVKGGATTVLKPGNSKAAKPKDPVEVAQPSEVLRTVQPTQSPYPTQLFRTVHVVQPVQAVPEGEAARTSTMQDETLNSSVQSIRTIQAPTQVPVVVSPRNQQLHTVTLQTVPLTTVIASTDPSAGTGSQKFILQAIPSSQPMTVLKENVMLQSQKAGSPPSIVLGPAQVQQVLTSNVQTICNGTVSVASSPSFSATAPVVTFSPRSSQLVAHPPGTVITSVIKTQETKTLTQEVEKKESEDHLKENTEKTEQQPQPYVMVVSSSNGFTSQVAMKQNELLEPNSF

Turning to ATGCAC, the binding signal is 1.28 fold enrichment (6-mer frequency, TF over GST control) with FLI1; 1.33 fold enrichment (6-mer frequency, TF over GST control) in the assay with ELK1; 1.33 fold enrichment (6-mer frequency, TF over GST control) with GABPA; 1.2 fold enrichment (6-mer frequency, TF over GST control) with ERG; 1.3 fold enrichment (6-mer frequency, TF over GST control) with ELF1; 1.21 fold enrichment (6-mer frequency, TF over GST control) with EHF. Also, the binding signal with SPI1 is 1.3 fold enrichment (6-mer frequency, TF over GST control); with SPIB, 1.34 fold enrichment (6-mer frequency, TF over GST control); in the assay with ELK3, 1.34 fold enrichment (6-mer frequency, TF over GST control); with FEV, 1.37 fold enrichment (6-mer frequency, TF over GST control); with ETV5 it was 1.28 fold enrichment (6-mer frequency, TF over GST control); with HSF1, 1.03 fold enrichment (6-mer frequency, TF over GST control). Besides, the binding signal in the assay with SPIC is 1.19 fold enrichment (6-mer frequency, TF over GST control); with ELF4, 1.3 fold enrichment (6-mer frequency, TF over GST control); with ELK4 it was 1.36 fold enrichment (6-mer frequency, TF over GST control); with ETV2, 1.3 fold enrichment (6-mer frequency, TF over GST control); with ELF3, 1.36 fold enrichment (6-mer frequency, TF over GST control); with ETV1, 1.19 fold enrichment (6-mer frequency, TF over GST control).
